Experimental data taken from PubChem BioAssay (NCATS).
Inconclusive results are not listed. The source made the active and inactive calls. Unless noted, calls follow the shape of the dose curve; as a rule, active = well fitted curve in the direction sought with a large enough effect; inconclusive = small, poorly fitted or top-dose-only effect, or another doubt; inactive = no such curve, though single readings can be large; an effect the other way counts as inactive or inconclusive.

Legend:
[1] = Quantitative High-Throughput drug screen in 47 multiple myeloma cell lines against the NCATS MIPE library collection: PE2_PLB cell viability assay (AID 1919869); also: nearly all actives have a fitted effect of over 35% in size; also: potency is read from the fitted curve at half-maximal effect
How it was run: (§1)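 ATP-based luminescence (CellTiter-Glo, 5 min RT incubation) quantified surviving cells following two days' treatment with MIPE 4.0 agents at 37 °C, 5% CO2.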

[2] = Quantitative High-Throughput drug screen in 47 multiple myeloma cell lines against the NCATS MIPE library collection: RPMI8226_ATCC cell viability assay (AID 1919871); also: nearly all actives have a fitted effect of over 30% in size; also: potency is read from the fitted curve at half-maximal effect
How it was run: as §1

[3] = Quantitative High-Throughput drug screen in 47 multiple myeloma cell lines against the NCATS MIPE library collection: OPM2_DSMZ cell viability assay (AID 1919872); also: nearly all actives have a fitted effect of over 30% in size
How it was run: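 Luminescent ATP measurement with CellTiter-Glo gives viability, scaled between DMSO-only wells (100%) and media-only wells (0%). Cells, 500 per well, faced library compounds for 48 hours at 37C.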

[4] = Quantitative High-Throughput drug screen in 47 multiple myeloma cell lines against the NCATS MIPE library collection: KMS11_JCRBsus cell viability assay (AID 1919873); also: nearly all actives have a fitted effect of over 50% in size; also: potency is read from the fitted curve at half-maximal effect
How it was run: as §1

[5] = Quantitative High-Throughput drug screen in 47 multiple myeloma cell lines against the NCATS MIPE library collection: KMS28BM_JCRB cell viability assay (AID 1919874); also: nearly all actives have a fitted effect of over 35% in size; also: potency is read from the fitted curve at half-maximal effect
How it was run: as §1

[6] = qHTS drug screen for cell cycle checkpoint inhibitors in PARPi-resistant BRCA-mutant ovarian cancer cell lines. (AID 1963452; calls by dose curve); conditions: PEO1/OlaR viability, CellTiter-Glo luminescence, 96 h, stronger effect = lower value
How it was run: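 PEO1, PEO4 and PEO1/OlaR ovarian cancer cells, 600 per well, exposed 96 h at 37C to a dilution series. Viability read by CellTiter-Glo luminescence, normalized to DMSO and empty wells; activity summarized as Z-AUC.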

[7] = Quantitative High-Throughput drug screen in 47 multiple myeloma cell lines against the NCATS MIPE library collection: PCM6_Riken cell viability assay (AID 1919870); also: nearly all actives have a fitted effect of over 30% in size; also: potency is read from the fitted curve at half-maximal effect
How it was run: as §1

[8] = qHTS profiling for inhibitors of Plasmodium falciparum proliferation (AID 504749); also: potency is read from the fitted curve at half-maximal effect; nearly all actives have a fitted effect of over 60% in size; conditions: P. falciparum in erythrocytes, SYBR Green DNA, 72 h
How it was run: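 In a 72 h erythrocytic culture (37 C, humidified, 5% CO2) at 2.5% hematocrit and 0.3% starting parasitemia, compounds were tested; SYBR Green I in detergent lysis buffer stained parasite DNA overnight.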

[9] = qHTS for identification of novel therapeutic agents for treatment of microphthalmiaassociated transcription factor (MiT) renal cell carcinoma (RCC) (AID 1963991); conditions: CellTiter-Glo, 48 h, stronger effect = lower value;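 also: curves scaled with 100% = DMSO viability and 0% = empty wells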
How it was run: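 UOK109/UOK124/UOK145 (TFE3 fusions, three partners); 500 cells/well; MIPE v4.0, 1912 cpds, 11 conc.; 48 h, 37 C; CellTiter-Glo, 15 min RT; lum. Norm.: DMSO 100%, empty 0%.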

[10] = measured here: PEO1 parental Z-AUC
[11] = TFE3-RCC UOK109 viability, measured here: UOK109 Z-AUC
[12] = TFE3-RCC viability, measured here: UOK124 Z-AUC
[13] = TFE3-RCC viability, measured here: UOK145 Z-AUC

SMILES	Potency [1]	Potency [2]	Potency [3]	Potency [4]	Potency [5]	Z-AUC [6]	Z-AUC [6, 10]	Z-AUC ([6]; measured here: PEO4 Z-AUC)	Potency [7]	Potency ([8]; parasite line A)	Potency ([8]; parasite line B)	z-score [9, 11]	z-score [9, 12]	z-score [9, 13]
CCCn1c(=O)c2[nH]c(C34CC5CC3C[C@@H](C5)C4)nc2n(CCC)c1=O	inactive	8.33 µM (active)	inactive	inactive	inactive	0.471 (inactive)	0.393	0.158	–	–	–	–	–	–
S=C(NCc1ccc2c(c1)OCO2)N1CCN(c2ncnc3c2oc2ccccc23)CC1	6.79 µM (active)	–	–	1.52 µM (active)	1.36 µM (active)	-0.165 (inactive)	-1.16	0.0465	4.81 µM (active)	–	–	–	–	–
Cc1cccc(-c2nn(C(=S)Nc3ccccc3)cc2-c2ccnc3ccccc23)n1	7.43 µM (active)	inactive	inactive	–	inactive	0.884 (inactive)	0.402	0.406	–	–	–	–	–	–
CN1CCN(CCCN2c3ccccc3Sc3ccc(C(F)(F)F)cc32)CC1	9.35 µM (active)	–	inactive	inactive	inactive	0.668 (inactive)	0.224	0.215	1.48 µM (active)	2.24 µM (active)	2 µM (active)	–	–	–
Oc1ccc(C2CNCCc3c2cc(O)c(O)c3Cl)cc1 (centres undefined)	inactive	inactive	inactive	inactive	inactive	1.23 (inactive)	1.1	1	–	–	–	0.257	0.218	0.231
CNC(=O)c1ccc(N2C(=S)N(c3ccc(C#N)c(C(F)(F)F)c3)C(=O)C2(C)C)cc1F	inactive	inactive	inactive	–	inactive	0.0364 (inactive)	0.676	0.909	–	–	–	–	–	–
Cn1cc(-c2ccc3nnc(C(F)(F)c4ccc5ncccc5c4)n3n2)cn1	inactive	–	inactive	inactive	inactive	-0.354 (inactive)	0.00451	0.204	inactive	–	–	–	–	–
CCOc1ccc(Cc2cc([C@@H]3O[C@H](CO)[C@@H](O)[C@H](O)[C@@H]3O)ccc2Cl)cc1	inactive	inactive	inactive	inactive	inactive	–	–	–	–	–	–	0.362	0.747	0.623
CCCC(CCC)C(=O)O	inactive	inactive	inactive	inactive	inactive	0.56 (inactive)	0.704	0.624	–	–	–	–	–	–
